Data from PubChem BioAssay AID1159580 (chemical genetic matrix, 2015).
The campaign covered roughly 5,500 compounds. About 2,000 (36%) were called active. Not shown: some 18% with an inconclusive outcome. This is one part of the list. Values without a mark were called inactive. Cut-off read from the data, not from the text of the source: active = normalized growth mostly below about 0.91 (no sharp cut-off); inconclusive = no clear call, values can overlap the other calls; inactive = mostly above about 0.92.

Assay: chemical genetic growth profiling, strain panel (AID 1159580);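 note: tested at 20 µM; growth read once vehicle control cultures reached saturation at 30 °C; 1 = growth at the plate median or of vehicle wells; lower values mean less growth of the strain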
Details: growth OD
[1] = S. cerevisiae deletion strains, locus YAL013W, strain DEP1, hits give low values
[2] = S. cerevisiae deletion strains, locus YBR229C, strain ROT2, hits give low values
[3] = S. cerevisiae deletion strains, locus YDL101C, strain DUN1, hits give low values
[4] = S. cerevisiae deletion strains, locus YDL134C, strain PPH21, hits give low values
[5] = S. cerevisiae deletion strains, locus YDR150W, strain NUM1, hits give low values
[6] = S. cerevisiae deletion strains, locus YEL061C, strain CIN8, hits give low values
[7] = S. cerevisiae deletion strains, locus YGR078C, strain PAC10, hits give low values
[8] = S. cerevisiae deletion strains, locus YHR030C, strain SLT2, hits give low values
[9] = S. cerevisiae deletion strains, locus YHR087W, strain rtc3, hits give low values
[10] = S. cerevisiae deletion strains, locus YJR043C, strain POL32, hits give low values
[11] = S. cerevisiae deletion strains, locus YJR075W, strain HOC1, hits give low values
[12] = S. cerevisiae deletion strains, locus YLR039C, strain RIC1, hits give low values
[13] = S. cerevisiae deletion strains, locus YLR058C, strain SHM2 (second series), hits give low values
[14] = S. cerevisiae deletion strains, locus YLR085C, strain ARP6, hits give low values
[15] = S. cerevisiae deletion strains, locus YLR262C, strain YPT6, hits give low values
[16] = S. cerevisiae deletion strains, locus YML094W, strain GIM5, hits give low values
[17] = S. cerevisiae deletion strains, locus YMR219W, strain ESC1, hits give low values
[18] = S. cerevisiae deletion strains, locus YMR263W, strain SAP30, hits give low values
[19] = S. cerevisiae deletion strains, locus YNL128W, strain TEP1, hits give low values
[20] = S. cerevisiae deletion strains, locus YNL153C, strain GIM3, hits give low values
[21] = S. cerevisiae deletion strains, locus YNL298W, strain CLA4 (second series), hits give low values
[22] = S. cerevisiae deletion strains, locus YNL322C, strain KRE1, hits give low values
[23] = S. cerevisiae deletion strains, locus YNR030W, strain Alg12, hits give low values
[24] = S. cerevisiae deletion strains, locus YPL055C, strain LGE1, hits give low values
[25] = S. cerevisiae deletion strains, locus YPL241C, strain CIN2, hits give low values
[26] = S. cerevisiae deletion strains, locus YPR135W, strain CTF4, hits give low values
[27] = S. cerevisiae deletion strains, locus YJL187C, strain SWE1, hits give low values

O=S(=O)(CCN1CCOCC1)c1ccc(Cl)cc1
normalized growth [1]: 0.995
normalized growth [2]: 0.982
normalized growth [3]: 0.967
normalized growth [4]: 0.993
normalized growth [5]: 1.01
normalized growth [6]: 0.993
normalized growth [7]: 0.983
normalized growth [8]: 1.06
normalized growth [9]: 0.982
normalized growth [10]: 1
normalized growth [11]: 0.998
normalized growth [12]: 1
normalized growth [13]: 0.963
normalized growth [14]: 0.974
normalized growth [15]: 1.07
normalized growth [16]: 0.982
normalized growth [17]: 0.982
normalized growth [18]: 0.99
normalized growth [19]: 0.987
normalized growth [20]: 1.01
normalized growth [21]: 0.996
normalized growth [22]: 0.985
normalized growth [23]: 0.987
normalized growth [24]: 0.982
normalized growth [25]: 0.986
normalized growth [26]: 1.15
normalized growth (S. cerevisiae strains, strain wild type, hits give low values): 0.976

COc1ccc2c(c1)c(CC(=O)N1CCOCC1)c(C)n2C(=O)c1ccc(Cl)cc1
normalized growth (S. cerevisiae deletion strains, locus YAL040C, strain CLN3, hits give low values): 0.996
normalized growth (S. cerevisiae deletion strains, locus YCL061C, strain MRC1 (second series), hits give low values): 1.01
normalized growth (S. cerevisiae deletion strains, locus YDR363W, strain ESC2, hits give low values): 1.03
normalized growth (S. cerevisiae deletion strains, locus YER002W, strain NOP16, hits give low values): 0.998
normalized growth [7]: 1.01
normalized growth (S. cerevisiae deletion strains, locus YGR229C, strain SMI1, hits give low values): 1
normalized growth [18]: 1.01
normalized growth (S. cerevisiae deletion strains, locus YNL175C, strain NOP13, hits give low values): 1.01
normalized growth (S. cerevisiae deletion strains, locus YNL197C, strain WHI3, hits give low values): 1.01
normalized growth (S. cerevisiae deletion strains, locus YNL224C, strain SQS1, hits give low values): 0.993
normalized growth [22]: 1.01
normalized growth (S. cerevisiae deletion strains, locus YOR083W, strain WHI5 (second series), hits give low values): 0.999
normalized growth [25]: 1.01

Clc1ccc2c(c1)c1ccccc1n2CN1CCOCC1
normalized growth (S. cerevisiae deletion strains, locus YAR019C, strain CDC15, hits give low values): 0.935
normalized growth (S. cerevisiae deletion strains, locus YBL105C, strain PKC1, hits give low values): 0.941
normalized growth (S. cerevisiae deletion strains, locus YBR135W, strain CKS1, hits give low values): 0.925
normalized growth (S. cerevisiae deletion strains, locus YBR136W, strain MEC1, hits give low values): 0.957
normalized growth (S. cerevisiae deletion strains, locus YBR160W, strain CDC28, hits give low values): 0.945
normalized growth (S. cerevisiae deletion strains, locus YDL017W, strain CDC7, hits give low values): 0.938
normalized growth (S. cerevisiae deletion strains, locus YDL028C, strain MPS1, hits give low values): 0.95
normalized growth [3]: 0.975
normalized growth (S. cerevisiae deletion strains, locus YDL108W, strain KIN28, hits give low values): 0.949
normalized growth (S. cerevisiae deletion strains, locus YDL132W, strain cdc53, hits give low values): 0.918
normalized growth (S. cerevisiae deletion strains, locus YDL214C, strain PRR2, hits give low values): 0.753
normalized growth (S. cerevisiae deletion strains, locus YDR052C, strain DBF4, hits give low values): 0.951
normalized growth (S. cerevisiae deletion strains, locus YDR054C, strain cdc34, hits give low values): 0.926
normalized growth (S. cerevisiae deletion strains, locus YDR226W, strain ADK1, hits give low values): 0.933
normalized growth (S. cerevisiae deletion strains, locus YDR477W, strain SNF1, hits give low values): 0.541 (active)
normalized growth (S. cerevisiae deletion strains, locus YER123W, strain YCK3, hits give low values): 0.588 (active)
normalized growth (S. cerevisiae deletion strains, locus YER133W, strain GLC7, hits give low values): 0.641 (active)
normalized growth (S. cerevisiae deletion strains, locus YFL009W, strain cdc4, hits give low values): 0.934
normalized growth (S. cerevisiae deletion strains, locus YFL029C, strain CAK1, hits give low values): 0.917
normalized growth (S. cerevisiae deletion strains, locus YFR003C, strain YPI1, hits give low values): 0.945
normalized growth (S. cerevisiae deletion strains, locus YFR019W, strain FAB1, hits give low values): 0.894
normalized growth (S. cerevisiae deletion strains, locus YFR028C, strain CDC14, hits give low values): 0.952
normalized growth (S. cerevisiae deletion strains, locus YGR040W, strain KSS1, hits give low values): 0.592 (active)
normalized growth (S. cerevisiae deletion strains, locus YGR052W, strain FMP48, hits give low values): 0.603
normalized growth (S. cerevisiae deletion strains, locus YGR092W, strain DBF2, hits give low values): 0.208 (active)
normalized growth [8]: 0.679 (active)
normalized growth (S. cerevisiae deletion strains, locus YHR079C, strain IRE1, hits give low values): 0.79
normalized growth (S. cerevisiae deletion strains, locus YHR082C, strain KSP1, hits give low values): 0.764
normalized growth (S. cerevisiae deletion strains, locus YHR205W, strain SCH9, hits give low values): 0.714
normalized growth (S. cerevisiae deletion strains, locus YIL147C, strain SLN1, hits give low values): 0.944
normalized growth (S. cerevisiae deletion strains, locus YJL095W, strain BCK1, hits give low values): 0.724
normalized growth (S. cerevisiae deletion strains, locus YJL128C, strain PBS2, hits give low values): 0.921
normalized growth (S. cerevisiae deletion strains, locus YJL157C, strain FAR1, hits give low values): 0.722
normalized growth (S. cerevisiae deletion strains, locus YJR016C, strain ILV3, hits give low values): 0.943
normalized growth (S. cerevisiae deletion strains, locus YJR066W, strain TOR1 (second series), hits give low values): 0.738
normalized growth (S. cerevisiae deletion strains, locus YJR066W, strain TOR1, hits give low values): 0.619
normalized growth (S. cerevisiae deletion strains, locus YKL048C, strain ELM1, hits give low values): 0.696 (active)
normalized growth (S. cerevisiae deletion strains, locus YKL067W, strain YNK1, hits give low values): 0.709 (active)
normalized growth (S. cerevisiae deletion strains, locus YKL101W, strain HSL1, hits give low values): 0.728
normalized growth (S. cerevisiae deletion strains, locus YKL193C, strain SDS22, hits give low values): 0.916
normalized growth (S. cerevisiae deletion strains, locus YKL203C, strain TOR2, hits give low values): 0.598 (active)
normalized growth (S. cerevisiae deletion strains, locus YLR113W, strain HOG1, hits give low values): 0.755 (active)
normalized growth (S. cerevisiae deletion strains, locus YLR133W, strain CKI1, hits give low values): 0.776
normalized growth (S. cerevisiae deletion strains, locus YLR403W, strain SFP1, hits give low values): 0.612 (active)
normalized growth (S. cerevisiae deletion strains, locus YML070W, strain DAK1, hits give low values): 0.748
normalized growth (S. cerevisiae deletion strains, locus YMR001C, strain CDC5, hits give low values): 0.92
normalized growth (S. cerevisiae deletion strains, locus YMR205C, strain PFK2 (second series), hits give low values): 0.757
normalized growth (S. cerevisiae deletion strains, locus YMR277W, strain FCP1, hits give low values): 0.929
normalized growth (S. cerevisiae deletion strains, locus YNL006W, strain LST8, hits give low values): 0.934
normalized growth (S. cerevisiae deletion strains, locus YNL020C, strain ARK1, hits give low values): 0.771
normalized growth (S. cerevisiae deletion strains, locus YNL161W, strain CBK1, hits give low values): 0.928
normalized growth (S. cerevisiae deletion strains, locus YNL183C, strain NPR1, hits give low values): 0.658
normalized growth (S. cerevisiae deletion strains, locus YNL207W, strain RIO2, hits give low values): 0.914
normalized growth (S. cerevisiae deletion strains, locus YNL222W, strain SSU72, hits give low values): 0.927
normalized growth (S. cerevisiae deletion strains, locus YNL307C, strain MCK1 (second series), hits give low values): 0.602 (active)
normalized growth (S. cerevisiae deletion strains, locus YOL078W, strain AVO1, hits give low values): 0.93
normalized growth (S. cerevisiae deletion strains, locus YOL136C, strain PFK27, hits give low values): 0.72
normalized growth (S. cerevisiae deletion strains, locus YOR061W, strain CKA2, hits give low values): 0.558 (active)
normalized growth (S. cerevisiae deletion strains, locus YOR119C, strain RIO1, hits give low values): 0.501 (active)
normalized growth (S. cerevisiae deletion strains, locus YOR231W, strain MKK1, hits give low values): 0.834
normalized growth (S. cerevisiae deletion strains, locus YOR329C, strain SCD5, hits give low values): 0.934
normalized growth (S. cerevisiae deletion strains, locus YPL031C, strain PHO85, hits give low values): 0.545 (active)
normalized growth (S. cerevisiae deletion strains, locus YPL153C, strain RAD53, hits give low values): 0.786
normalized growth (S. cerevisiae deletion strains, locus YPL204W, strain HRR25, hits give low values): 0.641 (active)
normalized growth (S. cerevisiae deletion strains, locus YPL209C, strain IPL1, hits give low values): 0.939
normalized growth (S. cerevisiae deletion strains, locus YPL256C, strain CLN2, hits give low values): 0.823 (active)
normalized growth (S. cerevisiae deletion strains, locus YPR025C, strain CCL1, hits give low values): 0.934
normalized growth (S. cerevisiae deletion strains, locus YPR106W, strain ISR1, hits give low values): 0.94
normalized growth (S. cerevisiae deletion strains, locus YPR111W, strain DBF20, hits give low values): 0.939
normalized growth (S. cerevisiae deletion strains, strain NNK1, hits give low values): 0.949
normalized growth (S. cerevisiae deletion strains, strain TSCII, hits give low values): 0.912

O=C(O)c1ccc(N=Cc2ccc3c(c2)OCO3)cc1
normalized growth [1]: 1
normalized growth [2]: 0.991
normalized growth [3]: 0.983
normalized growth [5]: 0.879
normalized growth [6]: 1.01
normalized growth [7]: 0.994
normalized growth [8]: 0.999
normalized growth [9]: 1
normalized growth [27]: 0.985
normalized growth [10]: 0.997
normalized growth [11]: 0.979
normalized growth (S. cerevisiae deletion strains, locus YKL190W, strain CNB1, hits give low values): 1
normalized growth [12]: 0.991
normalized growth [13]: 0.99
normalized growth [14]: 1.05
normalized growth [15]: 0.998
normalized growth [16]: 1
normalized growth [17]: 0.988
normalized growth (S. cerevisiae deletion strains, locus YMR307W, strain GAS1, hits give low values): 1.02
normalized growth [19]: 1.04
normalized growth [20]: 0.98
normalized growth [21]: 1.04
normalized growth [22]: 0.991
normalized growth [23]: 1.01
normalized growth (S. cerevisiae deletion strains, locus YOL006C, strain TOP1, hits give low values): 1.04
normalized growth [24]: 0.984
normalized growth [25]: 0.992
normalized growth [26]: 0.997

O=C(O/N=C\c1ccc2c(c1)OCO2)c1ccccc1Br
normalized growth [1]: 0.907 (active)
normalized growth [2]: 0.949
normalized growth [3]: 0.961
normalized growth [4]: 0.827 (active)
normalized growth [5]: 0.872
normalized growth [6]: 0.844 (active)
normalized growth [7]: 0.927 (active)
normalized growth [8]: 0.315 (active)
normalized growth [9]: 0.928
normalized growth [27]: 0.964
normalized growth [10]: 0.926
normalized growth [11]: 0.935
normalized growth [12]: 0.491 (active)
normalized growth [13]: 0.973
normalized growth [14]: 0.465 (active)
normalized growth [15]: 0.577 (active)
normalized growth [16]: 0.815 (active)
normalized growth [17]: 0.959
normalized growth [18]: 0.892 (active)
normalized growth [20]: 0.959
normalized growth [21]: 0.826 (active)
normalized growth [22]: 0.95
normalized growth [23]: 0.857 (active)
normalized growth [24]: 0.728 (active)
normalized growth [25]: 0.834 (active)
normalized growth [26]: 0.591 (active)
